This passage reports outcome and AC50 results from PubChem BioAssay (EPA / NIEHS).

What is called AC50 is the concentration at which the activity in the assay is half-maximal.

Active and inactive are the calls of the source. Rule for the calls: active = hit-call score of the fitted dose curve at least 0.9, where 1 is the maximum; inactive = score below 0.9.

Read-out in the assay: Protein phosphatase 2A (PPP2R4), PTPA (gene 5524)
The assay is described as follows: LTEA_HepaRG_PPP2R4: Life Technologies and Expression Analysis (LTEA) Assay for Protein phosphatase 2A (PPP2R4) using HepaRG (AID 2283522). The settings on record: mRNA level, 48 h; actives raise or lower the signal. How it is done:
LTEA_HepaRG is a cell based, multiplexed-readout assay that uses HepaRG, a human liver cell line, with measurements taken at 48 hours after chemical dosing on a 96-well plate.LTEA_HepaRG_PPP2R4 is one of 102 assay component(s) measured in the LTEA HepaRG cell culture assay. It is a marker of Cell proliferation, survival, death.Data from the assay component LTEA_HepaRG_PPP2R4 was analyzed into 1 endpoint. This assay endpoint, LTEA_HepaRG_PPP2R4, was analyzed with bidirectional fitting relative to DMSO as the negative control and baseline of activity. Using a type of inducible reporter, measures of mRNA induction for gain or loss-of-signal activity can be used to understand regulation of transcription factor activity. To generalize the intended target to other relatable targets, this assay endpoint is annotated to the phosphatase intended target family, where the subfamily is serine/threonine phosphatase.
A total of 1060 chemcials from the ToxCast library were tested in eight-point concentration-response experiments. Cell culture and cytotoxicity assays were conducted at Thermo Fisher Scientific's Custom Services facility (Madison, WI). A single lot of human HepaRG cells (Thermo Fisher Scientific, Frederick, MD) was used for the cell culture experiments. 96-well format collagen type I coated plates of human HepaRG cells were prepared using established methods. Briefly, cryopreserved HepaRG cells were thawed, plated at a density of approximately 100,000 cells/well in HepaRG Thaw, Plate, and General Purpose media (HPRG770, Thermo Fisher Scientific), and incubated for 48 hours. 0.5% DMSO was selected as vehicle control to balance the requisite need of DMSO in HepaRG cultures to maintain differentiation (for example, baseline metabolism, proportions of hepatocytes vs. cholangiocytes), while enabling further hepatic receptor pathway activation (for example, PXR and CAR) in response to chemical exposure. 48 hours after plating, the culture medium was replaced with HepaRG Serum-Free Incudtion Media. Cells were exposed to each test chemical in duplicate and maintained in CO2 incubators for another 48 hours. Chemical plates were thawed to room temperature and 200x concentrations of treatment groups were prepared. 8-point conentration-reponse curves were made with the highest exposure at 100 uM, followed by half-log dilutions, all in 0.5% DMSO. Each test plate contained variouse controls, induction positive controls (1mM phenobarbital), cytotoxicity positive controls ([…] aflatoxin B1), vehicle controls (0.5% DMSO), and total lysis controls (0.5% DMSO). Cell morphology images were taken using an Essen IncuCyte FLR automated microscope, with six 96-well plates imaged in about 24 minutes. Images were captured and exported and JPEG files. Spent culture media was transfered to black-well plates for the LDH assay, and remaining media was sorted at -80 C for later use. Cells were treated with RLT buffer and frozen until shipped for gene expression analysis. Total RNA was isolated from the cell suspension in 75 uL of Buffer RLT (Qiagen, Germantown, MD 20874) by Quintiles/Expression Analysis (Durham, NC) using a custom isolation procedure. Total RNA from each plate well was transferred to a preamplification plate. Fluidigm's 96.96 Dynamic ArrayTM (Fluidigm, Amsterdam, the Netherlands) technology was used for gene expression analyses by quantitative reverse transcription polymerase chain reaction (qRT-PCR, performed by Quintiles/Expression Analysis, Durham, NC)89. Standard TaqManTM Assays (Applied Biosystems/ThermoFisher Scientific, Foster City, CA) were used to assess the expression of 93 genes selected based on their selectivity and sensitivity to important hepatic receptors known to be modulated by environmental chemicals; importance in human hepatocyte functionality; and hepatotoxicity. […]
In the case of `CCCCC(CC)C(=O)O` (stereo not given), the result was inactive.

In the case of `CCCCC=O`, the result was inactive.

Consider `CCC(C)c1ccccc1O` (stereo not given), for which the compound was called inactive.

As to `Cc1[nH]nc2c1N=C(c1ccccc1Cl)c1cc([N+](=O)[O-])ccc1N2`, the compound was called inactive.

For `CN(Cc1cnc2nc(N)nc(N)c2n1)c1ccc(C(=O)N[C@@H](CCC(=O)O)C(=O)O)cc1`, the outcome was inactive.

Regarding `O=C(c1ccccc1)c1ccccc1`, the call was inactive.

For the compound `CCCCCCCCCCCCCCC`, the compound was classed as inactive.

As for `CS(=O)(=O)c1ccc([C@@H](CC2CCCC2)C(=O)Nc2cnccn2)cc1Cl`, the AC50 was 50 µM (active).

`O=C1NS(=O)(=O)c2ccccc21`: the compound was called inactive.

For `OCC(CO)(CBr)CBr`, the outcome was inactive.

With `CCCCc1oc2ccccc2c1C(=O)c1cc(I)c(OCCN(CC)CC)c(I)c1`, the compound was classed as inactive.

`N=C(N)c1ccc(OCCCCCOc2ccc(C(=N)N)cc2)cc1`: the AC50 was 28.4 µM (active).

As to `O=C(CCCN1CCC(O)(c2ccc(Cl)cc2)CC1)c1ccc(F)cc1`, the outcome was inactive.

In the case of `CC(=O)Nc1ccc(O)cc1`, the call was inactive.

Consider `CN(C)CCOC(c1ccccc1)c1ccccc1`, for which the compound was called inactive.
